# In the supplement of paper PMC10037445:
# ± gives the standard deviation of the averaged measurements. The full ranking holds about 2,900 compounds; the median of “IRF Lucia reporter activity, fold change vs agonist alone” is about 0.9, and the highest 2% start at about 2.8. This excerpt belongs to a sample that is enriched for the highest values.
# Assays:
# RAW-Dual [1] = experiment: IRF Lucia reporter activity, fold change vs agonist alone; higher = enhanced IRF activity; conditions: library stock concentration (final ~1000-fold dilution): 10 mM, agonist: MPLA (TLR4) […]
# Procedure, shortened: (§1)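 RAW-Dual macrophages (50,000 cells/well in DMEM, 384-well plates) received 50 nL of library stock by pin tool, then a PRR agonist 1 h later, and were kept at 37 °C, 5% CO2. After 20 hours, supernatant was read for IRF by QuantiLuc luminescence and for NF-κB by QuantiBlue absorbance at 620 nm. Reporter activity is fold change over agonist-alone wells. Cytotoxic wells had IncuCyte confluency below 70% of agonist controls in both mask sets.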
# RAW-Dual [2] = experiment: IRF Lucia reporter activity, fold change vs agonist alone; cytotoxicity flag (confluency mask): cytotoxic (confluency <70% of control); higher = enhanced IRF activity
# Procedure, shortened: as §1
# RAW-Dual [3] = experiment: IRF Lucia reporter activity, fold change vs agonist alone; cytotoxicity flag (confluency mask): not cytotoxic; higher = enhanced IRF activity
# Procedure, shortened: as §1
# [4] = cytotoxicity flag (confluency mask): cytotoxic (confluency <70% of control)
# [5] = agonist: 3'3'-cGAMP (STING) 10 ug/mL
# [6] = cytotoxicity flag (confluency mask): not cytotoxic
compound,measurement,setting,value
CC(=O)OCC1OC([S-])C(OC(C)=O)C(OC(C)=O)C1OC(C)=O.CCP(CC)CC.[Au+] (stereo not drawn),IRF Lucia reporter activity,RAW-Dual [1]; [4],0.0231
CC(=O)OCC1OC([S-])C(OC(C)=O)C(OC(C)=O)C1OC(C)=O.CCP(CC)CC.[Au+] (stereo not drawn) (library stock concentration (final ~1000-fold dilution): 10 mM),IRF Lucia reporter activity,RAW-Dual [2]; [5],0.0169
same,IRF Lucia reporter activity,RAW-Dual [2]; agonist: LPS (TLR4) 0.1 ug/mL,0.0188
CC(=O)OC1CC/C(C)=C/CC/C(C)=C/CC2(C(C)C)CCC1(C)O2 (stereo not drawn) (library stock concentration (final ~1000-fold dilution): 10 mM),IRF Lucia reporter activity,RAW-Dual [3]; [5],0.818 ± 0.25
same,IRF Lucia reporter activity,RAW-Dual [3]; agonist: LPS (TLR4) 0.1 ug/mL,0.744 ± 0.15
O=C(/C=C/c1ccc(O)c(O)c1)O[C@@H]1C[C@@](O)(C(=O)O)C[C@@H](O)[C@@H]1O (library stock concentration (final ~1000-fold dilution): 10 mM),IRF Lucia reporter activity,RAW-Dual [3]; [5],1.02
same,IRF Lucia reporter activity,RAW-Dual [3]; agonist: LPS (TLR4) 0.1 ug/mL,1.23
CS(=O)(=O)O.Cc1c(O)cccc1C(=O)NC(CSc1ccccc1)C(O)CN1CC2CCCCC2CC1C(=O)NC(C)(C)C (stereo not drawn) (library stock concentration (final ~1000-fold dilution): 10 mM),IRF Lucia reporter activity,RAW-Dual [3]; [5],0.918
same,IRF Lucia reporter activity,RAW-Dual [3]; agonist: LPS (TLR4) 0.1 ug/mL,3.62
CS(=O)(=O)O.Cc1c(O)cccc1C(=O)NC(CSc1ccccc1)C(O)CN1CC2CCCCC2CC1C(=O)NC(C)(C)C (stereo not drawn),IRF Lucia reporter activity,RAW-Dual [1]; [6],2.24
CC(C)(C)NC(=O)C1CN(Cc2cccnc2)CCN1CC(O)CC(Cc1ccccc1)C(=O)NC1c2ccccc2CC1O.O=S(=O)(O)O (stereo not drawn) (library stock concentration (final ~1000-fold dilution): 10 mM),IRF Lucia reporter activity,RAW-Dual [3]; [5],1.1
same,IRF Lucia reporter activity,RAW-Dual [3]; agonist: LPS (TLR4) 0.1 ug/mL,0.77
CC(C)c1nc(CN(C)C(=O)NC(C(=O)NC(Cc2ccccc2)CC(O)C(Cc2ccccc2)NC(=O)OCc2cncs2)C(C)C)cs1 (stereo not drawn) (library stock concentration (final ~1000-fold dilution): 10 mM),IRF Lucia reporter activity,RAW-Dual [3]; [5],0.757
same,IRF Lucia reporter activity,RAW-Dual [3]; agonist: LPS (TLR4) 0.1 ug/mL,1.34
CC(C)c1nc(CN(C)C(=O)NC(C(=O)NC(Cc2ccccc2)CC(O)C(Cc2ccccc2)NC(=O)OCc2cncs2)C(C)C)cs1 (stereo not drawn),IRF Lucia reporter activity,RAW-Dual [1]; [6],1.07
Cc1cc(C(=O)NC(C)(C)C)cc(C#Cc2ccc3c4c(oc3c2)C(C)(C)c2cc(NS(C)(=O)=O)ccc2C4=O)n1 (library stock concentration (final ~1000-fold dilution): 10 mM),IRF Lucia reporter activity,RAW-Dual [3]; [5],0.196
same,IRF Lucia reporter activity,RAW-Dual [3]; agonist: LPS (TLR4) 0.1 ug/mL,0.504
CCC1=CC2CN(C1)Cc1c([nH]c3ccccc13)C(C(=O)OC)(c1cc3c(cc1OC)N(C)C1C(O)(C(=O)OC)C(OC(C)=O)C4(CC)C=CCN5CCC31C54)C2 (stereo not drawn),IRF Lucia reporter activity,RAW-Dual [1]; [4],2.68
CCC1(O)CC2CN(CCc3c([nH]c4ccccc34)C(C(=O)OC)(c3cc4c(cc3OC)N(C)C3C(O)(C(=O)OC)C(OC(C)=O)C5(CC)C=CCN6CCC43C65)C2)C1.O=S(=O)(O)O (stereo not drawn),IRF Lucia reporter activity,RAW-Dual [1]; [4],2.07
CCC1(O)CC2CN(CCc3c([nH]c4ccccc34)C(C(=O)OC)(c3cc4c(cc3OC)N(C)C3C(O)(C(=O)OC)C(OC(C)=O)C5(CC)C=CCN6CCC43C65)C2)C1.O=S(=O)(O)O (stereo not drawn) (library stock concentration (final ~1000-fold dilution): 10 mM),IRF Lucia reporter activity,RAW-Dual [2]; [5],0.226
same,IRF Lucia reporter activity,RAW-Dual [2]; agonist: LPS (TLR4) 0.1 ug/mL,2.16
CCC1=CC2CN(C1)Cc1c([nH]c3ccccc13)C(C(=O)OC)(c1cc3c(cc1OC)N(C)C1C(O)(C(=O)OC)C(OC(C)=O)C4(CC)C=CCN5CCC31C54)C2 (stereo not drawn) (library stock concentration (final ~1000-fold dilution): 10 mM),IRF Lucia reporter activity,RAW-Dual [2]; [5],0.371
same,IRF Lucia reporter activity,RAW-Dual [2]; agonist: LPS (TLR4) 0.1 ug/mL,2.95
CCC1(O)CC2CN(CCc3c([nH]c4ccccc34)C(C(=O)OC)(c3cc4c(cc3OC)N(C=O)C3C(O)(C(=O)OC)C(OC(C)=O)C5(CC)C=CCN6CCC43C65)C2)C1.O=S(=O)(O)O (stereo not drawn),IRF Lucia reporter activity,RAW-Dual [1]; [6],1.06
CCC1(O)CC2CN(CCc3c([nH]c4ccccc34)C(C(=O)OC)(c3cc4c(cc3OC)N(C=O)C3C(O)(C(=O)OC)C(OC(C)=O)C5(CC)C=CCN6CCC43C65)C2)C1.O=S(=O)(O)O (stereo not drawn) (library stock concentration (final ~1000-fold dilution): 10 mM),IRF Lucia reporter activity,RAW-Dual [3]; [5],0.107
same,IRF Lucia reporter activity,RAW-Dual [3]; agonist: LPS (TLR4) 0.1 ug/mL,2.02
CCCCS(=O)(=O)NC(Cc1ccc(OCCCCC2CCNCC2)cc1)C(=O)O.Cl.O (stereo not drawn) (library stock concentration (final ~1000-fold dilution): 10 mM),IRF Lucia reporter activity,RAW-Dual [3]; [5],0.894
same,IRF Lucia reporter activity,RAW-Dual [3]; agonist: LPS (TLR4) 0.1 ug/mL,1.35
